# Source: PubChem BioAssay
# LYPLA2 counter: counter-screen for PME1 inhibitors: inhibitors of human LYPLA2; recombinant LYPLA2, FP-Rh probe fluorescence polarization; inhibition, % at 5.9 µM; 320,000 tested, 0.38% active; AID 2177;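 active means inhibition above the screen-wide mean plus 3 SD, limit set per campaign, cut at about 26% in these data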;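 further: 0% = LYPLA2 with DMSO and 100% = wells lacking LYPLA2 enzyme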
# Target sequence (O95372 whole entry, looked up): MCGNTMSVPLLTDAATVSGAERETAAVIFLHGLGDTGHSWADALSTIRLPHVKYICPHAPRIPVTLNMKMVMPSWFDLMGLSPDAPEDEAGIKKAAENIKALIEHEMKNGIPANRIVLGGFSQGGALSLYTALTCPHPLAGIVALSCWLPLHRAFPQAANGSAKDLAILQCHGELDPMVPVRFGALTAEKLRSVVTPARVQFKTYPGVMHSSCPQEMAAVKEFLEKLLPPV
# LYPLA1 inh: LYPLA1 (human) inhibition in PME1 counter-screen; recombinant LYPLA1, FP-Rh probe fluorescence polarization; 320,000 tested, 0.16% active; inhibition, % at 5.9 µM;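 active means inhibition above the mean of all tested compounds plus 3 SD, set per campaign, cut at about 14% in these data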;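 further: inhibitors block serine hydrolase probe labeling of LYPLA1 so polarization falls; 0% = enzyme with DMSO and 100% = wells lacking LYPLA1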
# PAD4 FP inh: inhibitors of human PAD4; inhibition, % at 6.36 µM; 330,000 tested, 0.41% active; recombinant PAD4, RCA probe fluorescence polarization; Q9UM07;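 active means percent inhibition above a cutoff equal to the mean of all tested compounds plus 3 SD, cut at about 15% in these data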;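 further: 0% = PAD4 with RCA probe and DMSO and 100% = probe without PAD4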
# Fam108B inh: Fam108B inhibition, counter-screen for RBBP9 inhibitors; 300,000 tested, 0.33% active; AID 1947; recombinant Fam108B, FP-Rh probe fluorescence polarization; inhibition, % at 9.51 µM;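 active means inhibition above the screen mean inhibition plus 3 SD, computed separately per campaign, cut at about 18% in these data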;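 further: inhibitors lower polarization as less probe binds the enzyme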
# GSTO1 counter: GSTO1 inhibition, counter-screen for RBBP9 inhibitors | P78417 | recombinant GSTO1, activity-based probe fluorescence polarization | inhibition, % at 5.96 µM | 300,000 tested, 1.1% active | AID 1974;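 active means inhibition above the campaign mean inhibition plus 3 SD, cut at about 35% in these data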;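 further: 0% = GSTO1-1 with DMSO and 100% = wells lacking GSTO1-1 enzyme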
# Target sequence (P78417 whole entry, looked up): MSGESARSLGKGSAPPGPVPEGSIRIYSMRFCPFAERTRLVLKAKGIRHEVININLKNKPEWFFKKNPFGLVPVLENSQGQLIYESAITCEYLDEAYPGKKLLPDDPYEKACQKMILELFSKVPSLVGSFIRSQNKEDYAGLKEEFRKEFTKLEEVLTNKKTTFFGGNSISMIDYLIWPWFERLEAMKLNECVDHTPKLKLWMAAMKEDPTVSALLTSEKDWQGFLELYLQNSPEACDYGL
# PME-1 inh: PME-1 (human) inhibition; recombinant PME-1, FP-Rh probe fluorescence polarization; inhibition, % at 5.9 µM; 320,000 tested, 0.53% active; AID 2130;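 active means inhibition above the campaign mean of all compounds plus 3 SD, cut at about 26% in these data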;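 further: competitive labeling of PME-1 active site by serine hydrolase directed probe; 0% = PME-1 with DMSO and 100% = wells lacking PME-1 enzyme; inhibitors block probe labeling so polarization falls and inhibition rises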
# LYPLA2 conf: counter-screen for PME1 inhibitors: confirmation of human LYPLA2 inhibitors. AID 2232. shares compounds with LYPLA2 counter. recombinant LYPLA2, FP-Rh probe fluorescence polarization. 1,100 tested, 72% active. inhibition, % at 5.9 µM;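 active means mean inhibition across replicates above the hit cutoff set in the primary screen, cut at about 26% in these data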;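 further: blocked labeling of the enzyme by serine hydrolase FP-Rh probe lowers polarization; 0% = enzyme with DMSO and 100% = wells lacking LYPLA2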
# LYPLA2 ABPP: inhibitors of human LYPLA2; inhibition, % at 20 µM; 150 tested, 30% active; rhLYPLA2 in mouse brain proteome, gel ABPP FP-Rh; shares compounds with LYPLA2 counter;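 active means inhibition of LYPLA2 enzyme probe labeling above about 50%, limit read from the data; inactive means inhibition below that limit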;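 further: loss of FP-Rh probe labeling of the LYPLA2 gel band measured as band density; 0% = DMSO only control band and 100% = blank gel background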
# Starred values were filed as active, the others as inactive; . = no result given. The list is not random: actives were taken first. Their share in the collection is about 1.7%.
SMILES,LYPLA2 counter,LYPLA1 inh,PAD4 FP inh,Fam108B inh,GSTO1 counter,PME-1 inh,LYPLA2 conf,others
COc1cccc(C(=O)NCC2CCN(c3ccc(S(=O)(=O)N4CCOCC4)cc3)CC2)c1,29*,0,1,0,-3,-3,20,
CCOC(=O)N1CCN(C2CCCN(C(=O)c3cccc(Cl)c3)C2)CC1 (centres undefined),7,-1,-4,0,0,8,.,
CC12CCC(=O)N1C(C(=O)NNC(=O)c1cccc(Cl)c1)CS2 (centres undefined),35*,0,-1,-2,1,4,6,
O=C(NCCCN1CCN(c2cccc(Cl)c2)CC1)c1cccc(N2CCCC2=O)c1,27*,6,-5,-3,11,3,33*,
C#CCn1c(=NC(=O)CN2C(=O)CCC2=O)sc2cc(S(N)(=O)=O)ccc21,32*,-3,0,-1,0,1,47*,
Cc1occc1C(=O)N1CCCC(N2CCN(c3cccc(C(F)(F)F)c3)CC2)C1 (centres undefined),28*,0,-4,-3,4,0,28*,
CC1=C(C(=O)OCc2ccccc2)C(c2ccccc2Br)NC(=O)N1 (centres undefined),-1,-1,-2,2,-39,3,.,
COCCNC(=O)c1cn(CCOC)c(=O)c2c1c1ccccc1n2C,-9,1,-1,1,-3,0,.,
COc1cccc(CNC(=O)C2CCC(CNS(=O)(=O)c3cccc4nsnc34)CC2)c1 (centres undefined),26*,1,1,0,2,-3,46*,
O=C(c1cn(-c2ccccc2)nc1-c1ccccc1)N1CCN(c2ccccn2)CC1,4,-5,-3,0,6,1,.,
Cc1cc(OCC(=O)Nc2ccc(CN3CCOCC3)cc2)c2c(C)cc(=O)oc2c1,43*,2,-8,3,-6,3,48*,
Cc1ccc(S(=O)(=O)N2CCN(CC(=O)N/N=C/c3ccc(C)o3)CC2)cc1,8,1,1,0,2,-2,.,
O=C(COC(=O)c1nc(Cl)ccc1Cl)NC(=O)c1ccccc1,2,-1,-4,3,-2,-6,.,
C#CCOCCOCCOCCNc1nc(N2CCN(C(=O)CCCCCCCCCCNC(=O)[C@H]([C@@H](C)CC)n3cc(CCCCCN)nn3)CC2)nc(N2CCN(C(=O)CCCCCCCCCCNC(=O)[C@@H]([C@H](C)O)n3cc(C)nn3)CC2)n1,29*,0,-5,-2,12,-7,29*,
COc1ccc(-c2nc(O)c3cnccn23)cc1,-4,-1,-5,-1,-2,-5,.,
COc1cccc(NC2c3ccccc3C(=O)N2Cc2ccccc2Cl)c1 (centres undefined),2,-2,-1,-1,-2,2,.,
CCOC(=O)c1cnc(-n2nc(C)cc2C)[nH]c1=O,5,1,2,4,-6,0,.,
CO/N=C/c1ccc(N2CCN(C(=O)c3cccc(C(F)(F)F)c3)CC2)c([N+](=O)[O-])c1,88*,5,0,-3,2,0,86*,
COc1ccc(N2CCN(C(=O)CCCOc3cc(=O)n(C)c4ccccc34)CC2)cc1,31*,1,-5,0,1,-3,33*,
COc1ccc(N2CCN(C(=O)c3cc4c(s3)-c3ccccc3S(=O)(=O)C4)CC2)cc1,89*,1,-3,1,-5,2,97*,LYPLA2 ABPP=100*
COc1cccc(NC(=O)COC(=O)c2c(-c3ccccc3)noc2C)c1,28*,-2,2,-1,7,-4,21,
O=C1COc2ccc(C(=O)COC(=O)c3ccc(Cl)cc3[N+](=O)[O-])cc2N1,27*,3,-4,4,9,3,33*,
Cn1c2ccccc2c2nnc(SCC(=O)Nc3cccc(C(=O)O)c3)nc21,7,1,3,-2,-9,0,.,
COc1ccc(NC2=NCCC(=O)N2Cc2cccs2)cc1,27*,2,1,4,1,2,21,
CC1CCCN(C(=O)c2ccc3c(c2)OCO3)C1 (centres undefined),-4,2,-3,3,-5,-2,.,
SMILES,LYPLA2 counter,LYPLA1 inh,PAD4 FP inh,Fam108B inh,GSTO1 counter,PME-1 inh,LYPLA2 conf,others
COc1ccc(S(=O)(=O)N2CCC(C(=O)NCCC(=O)NCc3ccccc3OC)CC2)cc1,5,-5,3,2,-1,0,.,
CN(C(=O)c1ccc(NC(=O)Cc2ccc(NC(=O)C3CCCN(C(=O)C4CC4)C3)cc2)cc1)C1CC1 (centres undefined),60*,3,1,.,.,-1,61*,LYPLA2 ABPP=45
O=C(Nc1ccc(F)cc1F)c1c(C(F)(F)F)ccnc1Oc1ccc(Cl)cc1,6,4,0,2,3,3,.,
Cc1cnc(C(=O)N2CCCC(N3CCN(c4cccc(C(F)(F)F)c4)CC3)C2)cn1 (centres undefined),26*,2,1,-2,2,2,26,
Cc1ccc(OCC(=O)OCC(=O)c2ccccc2)cc1C,29*,2,-1,1,0,4,2,
NS(=O)(=O)c1ccc(N/N=C/c2ccc(C(=O)O)cc2)c([N+](=O)[O-])c1,10,3,2,2,-10,-2,.,
FC(F)(F)c1nc(N2CCCC2)ncc1-c1nnnn1-c1ccc(Cl)cc1,0,0,-4,-6,-11,3,.,
O=C1N=C(N2CCN(c3ccccc3)CC2)S/C1=C/c1cccs1,34*,3,3,-1,6,6,38*,
CCCc1nn(C)c2c1C(c1cccnc1)C(C#N)=C(N)O2 (centres undefined),29*,2,-6,3,-3,2,-1,
CCOc1cc(/C=N/NC(=O)c2ccccn2)ccc1OC(=O)c1cccs1,-2,-7,1,-6,-4,-1,.,
CSc1cccc(NC(=O)CNC(=O)C2CCCCC2)c1,-1,-1,-2,-5,-1,-1,.,
Cn1ccnc1C(O)(c1ccccc1)c1ccccc1,10,2,7,1,5,-3,.,
COc1ccc(-c2cc(C)no2)cc1S(=O)(=O)N1CCN(c2cccc(C)c2)C(C)C1 (centres undefined),32*,-4,1,0,7,-2,31*,
Cc1c(Nc2ccc3nonc3c2[N+](=O)[O-])c(=O)n(-c2ccccc2)n1C,32*,-1,-15,-2,13,-3,37*,
CCN(CC)c1ccc(C2Nc3cccc4cccc(c34)N2)cc1,-4,-5,-2,9,27,10,.,
CC(=O)c1ccc(N2CCN(C(=O)c3ccc(Cn4c(=S)[nH]c5ccc(N6CCOCC6)cc5c4=O)cc3)CC2)cc1,44*,6,-1,-1,35*,-1,34*,
